Screening data from PubChem BioAssay.
A selection: hits, their analogues and other compounds. The true share with any hit is near 3.8%.
Mdm2-MdmX inh: human Mdm2/MdmX binding inhibition; AID 485346; inhibition, % at 8 µM; O15151+Q00987; SaOS-2 split-luciferase Mdm2/MdmX complementation, luminescence; hit rate 3% among 330,000;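 active = inhibition of at least 50% at 8 µM in the primary screen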
Target sequence (O15151 whole entry, looked up): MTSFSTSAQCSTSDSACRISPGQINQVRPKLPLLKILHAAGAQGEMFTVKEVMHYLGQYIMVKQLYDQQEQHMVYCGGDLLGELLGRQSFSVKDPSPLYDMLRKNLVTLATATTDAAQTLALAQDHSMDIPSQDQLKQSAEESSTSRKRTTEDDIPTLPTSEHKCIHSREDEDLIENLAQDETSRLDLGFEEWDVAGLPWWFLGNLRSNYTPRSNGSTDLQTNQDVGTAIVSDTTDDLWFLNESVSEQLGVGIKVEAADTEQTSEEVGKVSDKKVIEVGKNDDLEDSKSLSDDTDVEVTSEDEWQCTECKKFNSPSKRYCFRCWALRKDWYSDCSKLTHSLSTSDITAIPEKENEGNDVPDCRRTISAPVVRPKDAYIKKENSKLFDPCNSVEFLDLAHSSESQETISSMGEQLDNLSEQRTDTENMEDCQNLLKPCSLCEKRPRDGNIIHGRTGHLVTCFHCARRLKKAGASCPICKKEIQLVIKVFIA
Target sequence (Q00987 whole entry, looked up): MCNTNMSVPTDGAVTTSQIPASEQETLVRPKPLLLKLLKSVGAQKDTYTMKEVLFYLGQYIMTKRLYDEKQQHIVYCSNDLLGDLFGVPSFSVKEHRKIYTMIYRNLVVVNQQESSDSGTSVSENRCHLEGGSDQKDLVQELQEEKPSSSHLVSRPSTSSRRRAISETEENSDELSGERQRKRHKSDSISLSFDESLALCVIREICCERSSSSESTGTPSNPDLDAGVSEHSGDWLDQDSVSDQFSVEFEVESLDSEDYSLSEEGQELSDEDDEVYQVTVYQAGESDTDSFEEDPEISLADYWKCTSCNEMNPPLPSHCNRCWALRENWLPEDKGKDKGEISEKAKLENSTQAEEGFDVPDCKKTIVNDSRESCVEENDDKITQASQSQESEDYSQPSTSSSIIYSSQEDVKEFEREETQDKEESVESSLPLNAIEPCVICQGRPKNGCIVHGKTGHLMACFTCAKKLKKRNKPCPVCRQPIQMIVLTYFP
697 NFkB inh: lowers PMA/ionomycin-induced NF-kB signal in 697 B cells; AID 435022; 697 B-cell NF-kB luciferase reporter, 16 h; inhibition, % at 4 µM; hit rate 0.33% among 330,000; in the data active = inhibition above about 35%
Jurkat NFkB inh: lowers PMA/ionomycin-induced NF-kB signal in Jurkat cells; PMA/ionomycin-induced NF-kB luciferase reporter, luminescence; hit rate 0.53% among 330,000; inhibition, % at 4 µM; AID 435003; in the data active = inhibition above about 50%
Shn3 inh set2: inhibitors of Schnurri-3 3'UTR reporter in osteoblasts | inhibition, % at 12.5 µM | Clone20 osteoblast Shn3 3'UTR firefly luciferase, 24 h | hit rate 0.52% among 360,000;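 active = mean inhibition of at least 75% with every replicate also reaching 75%; inconclusive = mean inhibition at least 75% but some replicate below; inactive = mean inhibition below 75%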;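 also: 0% = median of neutral control wells and 100% = pilot-screen positive control compound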
Gli-Sufu antag: Gli-Sufu pathway antagonism. Sufu-KO-LIGHT fibroblasts, Gli luciferase reporter luminescence. inhibition, % at 5 µM. hit rate 0.74% among 340,000. AID 588413;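 active = inhibition above about 55%, limit read from the data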;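 also: 0% = DMSO-treated cells and 100% = wells with medium but no cells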
Gli-Sufu confirm: Gli-SUFU antagonism confirmation, single concentration; shares compounds with Gli-Sufu antag; Sufu-KO-LIGHT cells, Gli luciferase reporter, luminescence; inhibition, % at 5 µM; hit rate 40% among 2,500;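 active = mean inhibition at 5 µM reaching about 45%, limit read from the data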;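 also: plate controls were DMSO-treated cells for no effect and wells lacking cells for full effect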
Gli cytotox: cytotoxicity counter-screen for Gli-SUFU antagonists | Sufu-KO-LIGHT cells cytotoxicity, ATP luminescence | cytotoxicity, % at 5 µM | hit rate 32% among 2,500 | shares compounds with Gli-Sufu antag | AID 651994;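 active = mean cytotoxicity at 5 µM above about 25%, limit read from the data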;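 also: cells exposed to compound overnight for roughly 16 to 18 hours; plate controls were DMSO wells with cells for no effect and medium without cells for full effect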
Wnt3a counter: inhibits Wnt3a reporter, counter-screen for Gli-SUFU antagonists; hit rate 20% among 2,500; inhibition, % at 6.25 µM; shares compounds with Gli-Sufu antag; Wnt-LIGHT cells, Wnt3a-driven luciferase reporter, luminescence;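 active = mean inhibition above about 25%, limit read from the data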
Numbers without * were called inactive; ? = inconclusive; . = no result shown.

SMILES | Mdm2-MdmX inh | 697 NFkB inh | Jurkat NFkB inh | Shn3 inh set2 | Gli-Sufu antag | Gli-Sufu confirm | Gli cytotox | Wnt3a counter
Cc1ccc(S(=O)(=O)N(C)C)cc1NC(=O)C1CCCCN1S(=O)(=O)c1ccccc1 (stereo not given) | -15 | -27 | -27 | 0 | -13 | . | . | .
CCOc1ccc(OCc2ccc(C(=O)N/N=C(\C)c3ccccn3)cc2)cc1 | . | . | . | 92* | 83* | 91* | 42* | 72*
CCCCc1cc(=O)oc2c(C)c(OCC(=O)N3C[C@H]4C[C@@H](C3)c3cccc(=O)n3C4)ccc12 | 9 | 23 | 12 | 9 | 7 | . | . | .
COc1ccc(CCNC(=O)Cn2nnc(-c3ccc(N4CCOCC4)cc3)n2)cc1OC | 28 | -12 | -37 | 7 | -16 | . | . | .
CCN(CC)S(=O)(=O)c1ccc(Oc2ccccc2)c(N)c1 | 2 | -1 | 12 | 9 | -4 | . | . | .
CC(=O)Nc1cccc(-c2csc(Nc3cc(C)ccn3)n2)c1 | -67 | -190 | -114 | -78 | -73 | . | . | .
COC(=O)c1ccc(C)c(NS(=O)(=O)c2ccc(C)c([N+](=O)[O-])c2)c1 | -13 | 11 | 7 | -4 | 1 | . | . | .
Cc1cccc(OCCC(=O)Nc2ccc(C)c(S(=O)(=O)N3CCCCC3)c2)c1 | . | . | . | 15 | 62* | 22 | 22 | -32
Cc1cc(C)nc(Nc2nc3ccccc3s2)n1 | -158 | -223 | -148 | -91 | -71 | . | . | .
Cn1c(CNC(=O)CNC(=O)c2ccccc2F)cc(=O)n(C)c1=O | -1 | -15 | 14 | 12 | 53 | 4 | 12 | -23
CC1(C2CC2)NC(=O)N(CC(=O)NCC(=O)Nc2ccc(F)c(F)c2F)C1=O (stereo not given) | 16 | 14 | -2 | -5 | -14 | . | . | .
CC(=O)COc1ccc2c(-c3cccc([N+](=O)[O-])c3)cc(=O)oc2c1 | 7 | 8 | 4 | -9 | -18 | . | . | .
Cn1c(=O)c2c(nc(NCc3ccc4c(c3)OCO4)n2Cc2ccc(F)cc2)n(C)c1=O | 36 | -12 | 6 | 79 | 54 | 44 | 27* | 7
CCN(CC)C(=O)Cn1cnc2sc(C(=O)NCCCN3CCOCC3)c(C)c2c1=O | 4 | 25 | 4 | -6 | -4 | . | . | .
CCC(NC(=O)NCc1ccccc1)(C(F)(F)F)C(F)(F)F | -16 | -16 | -6 | -9 | 52 | 9 | 27* | -12
O=C(NNC(=O)c1ccccc1O)c1ccc(NS(=O)(=O)c2ccc(F)c(F)c2)cc1 | 15 | 14 | 11 | 10 | -5 | . | . | .
CC(C)n1c(NCCc2ccccc2)nc2c1c(=O)n(C)c(=O)n2C | 33 | -58 | 23 | 79 | 51 | 59* | 38* | -5
Cc1ccc(C(=O)NC(=S)N2CCN(C)CC2)cc1 | -16 | -16 | 4 | 18 | -2 | . | . | .
CCn1c(=O)c2cc(C(=O)NCC(OC)OC)sc2c2ccccc21 | 37 | 22 | -5 | 14 | 50 | 29 | 2 | 3
CC(C)(C)C(=O)Nc1cc2nn(-c3ccccc3)nc2cc1Cl | . | . | . | 84 | 81* | 87* | 83* | 104*
CC(C)c1ccc(/C=N/n2c(-c3ccccc3)n[nH]c2=S)cc1 | 22 | -43 | -9 | -13 | 1 | . | . | .
O=C(Nc1cccc2nsnc12)c1cc2c(cc1Cl)Sc1nccn1S2(=O)=O | . | . | . | -15 | -5 | . | . | .
O=C(NCc1ccccn1)c1cccc(S(=O)(=O)NCc2ccccc2)c1 | -7 | 17 | -6 | 0 | -1 | . | . | .
Cc1cc(NC(=O)COC(=O)c2ccc(S(=O)(=O)N3CCCC3)cc2)no1 | 5 | 8 | 6 | 3 | -2 | . | . | .
CC1CCN(c2nc3ccc(C(=O)N4CCN(Cc5ccc6c(c5)OCO6)CC4)cc3s2)CC1 | 31 | -125 | 18 | -13 | -63 | . | . | .
SMILES | Mdm2-MdmX inh | 697 NFkB inh | Jurkat NFkB inh | Shn3 inh set2 | Gli-Sufu antag | Gli-Sufu confirm | Gli cytotox | Wnt3a counter
OCC1OC(n2ccc3c(NO)ncnc32)C(O)C1O (stereo not given) | . | . | . | 99* | 75* | 60* | 54* | 69*
COc1ccc(NC(=O)CN2CCCC2)cc1 | 9 | 14 | -14 | -6 | 13 | . | . | .
O=C(O)CSc1c(-c2ccccc2)c2cc(Cl)ccc2[nH]c1=O | -4 | 2 | -7 | -6 | -20 | . | . | .
CCOC(=O)N1CCN(C(=O)CCCCCn2c(=S)[nH]c3ccsc3c2=O)CC1 | -13 | 14 | -5 | -3 | 69* | 27 | 2 | 26*
O=C(CCN1CCN(C/C=C/c2ccccc2)CC1)Nc1ccc(Cl)cc1 | 5 | 17 | -4 | -8 | 55 | 15 | 24 | -32
COC(=O)c1ccc2c(c1)C(NC(C)=O)CCc1cc(OC)c(OC)c(OC)c1-2 (stereo not given) | . | . | . | 12 | 65* | 60* | 57* | 14
COc1ncccc1-c1cc2nc(NCCCN(C)C)n(C)c(=O)c2s1 | . | . | . | -25 | . | . | . | .
COc1ccc(Oc2c(C=O)c3ccccc3n2C)cc1 | 32 | 10 | 14 | 14 | -88 | . | . | .
Cc1cc(N2CCCCCC2)nc(-c2ccccc2O)n1 | 31 | -1 | 1 | 11 | 85* | 20 | 15 | -16
Cc1cn2c(-c3cccnc3)nnc2s1 | -14 | 8 | -9 | -4 | 2 | . | . | .
COc1ccc(CC(=O)Nc2cccc(S(=O)(=O)N3CCCCCC3)c2)cc1OC | . | . | . | 90* | 53 | 49* | 26* | 22
Cc1ccc(C)c(NC(=O)c2cc(-c3cc(C)c(C)cc3O)n[nH]2)c1 | 25 | -68 | -79 | -62 | -27 | . | . | .
CCO[C@H]1OC(C(=O)N2CCOCC2)=C[C@@H](C2CC2)[C@@H]1CCCO | -17 | -7 | 9 | 6 | 99* | 26 | -5 | 0
COc1ccc(C(=O)Cn2c(=N)n(C)c3ccccc32)cc1 | -76 | -199 | -124 | -92 | -37 | . | . | .
Cc1nc2ccccc2n1Cc1ccc(Br)cc1 | 0 | -54 | 47 | 81 | 62* | 59* | 28* | 22
CC(=O)c1ccc(NC(=S)N2CCN(C(=S)Nc3ccc(C(C)=O)cc3)C(C)C2)cc1 (stereo not given) | 16 | 4 | 6 | 4 | 58* | 9 | 31* | -10
COCCn1c(N)c(S(=O)(=O)c2cccs2)c2nc3ccccc3nc21 | 31 | 21 | -12 | -20 | 8 | . | . | .
CC1(c2nnc(-c3ccncc3)o2)CC(c2cccc(Cl)c2)=NO1 (stereo not given) | 24 | 2 | 5 | 10 | -6 | . | . | .
CCOC(=O)C(Cc1ccccc1)NC(=O)Cn1nnc(-c2ccc(SC)cc2)n1 (stereo not given) | -10 | -8 | -9 | 5 | -2 | . | . | .
CC(=O)Nc1cccc(NC(=O)CCn2cnc3cc(C)c(C)cc32)c1 | -4 | 2 | 2 | -5 | 58* | 11 | 6 | -57
Cn1c(SCC(=O)N(Cc2ccccc2)C(C)(C)C)nc2ccccc21 | 0 | -49 | -19 | -14 | 58* | 15 | 4 | -15
COc1ccc(Cc2n[nH]c(=S)o2)cc1 | 6 | 17 | 2 | 6 | 55 | 19 | 1 | -4
